ChEMBL document CHEMBL1961873, “Compounds: GSK PKIS; Assays: Nanosyn kinase panel” (2012)

Legend:
[1] = biological target: RAC-alpha serine/threonine-protein kinase (Homo sapiens) (UniProt P31749); conditions: at 0.1 µM
[2] = biological target: RAC-alpha serine/threonine-protein kinase (Homo sapiens) (UniProt P31749); conditions: at 1 µM
[3] = biological target: RAC-beta serine/threonine-protein kinase (Homo sapiens) (UniProt P31751); conditions: at 0.1 µM
[4] = biological target: RAC-beta serine/threonine-protein kinase (Homo sapiens) (UniProt P31751); conditions: at 1 µM
[5] = biological target: RAC-gamma serine/threonine-protein kinase (Homo sapiens) (UniProt Q9Y243); conditions: at 0.1 µM
[6] = biological target: RAC-gamma serine/threonine-protein kinase (Homo sapiens) (UniProt Q9Y243); conditions: at 1 µM
[7] = biological target: G protein-coupled receptor kinase 6 (Homo sapiens) (UniProt P43250); conditions: at 0.1 µM
[8] = biological target: G protein-coupled receptor kinase 6 (Homo sapiens) (UniProt P43250); conditions: at 1 µM
[9] = biological target: T1, Rhodopsin kinase GRK7 (Homo sapiens) (UniProt Q8WTQ7); conditions: at 0.1 µM
T1 sequence (whole entry): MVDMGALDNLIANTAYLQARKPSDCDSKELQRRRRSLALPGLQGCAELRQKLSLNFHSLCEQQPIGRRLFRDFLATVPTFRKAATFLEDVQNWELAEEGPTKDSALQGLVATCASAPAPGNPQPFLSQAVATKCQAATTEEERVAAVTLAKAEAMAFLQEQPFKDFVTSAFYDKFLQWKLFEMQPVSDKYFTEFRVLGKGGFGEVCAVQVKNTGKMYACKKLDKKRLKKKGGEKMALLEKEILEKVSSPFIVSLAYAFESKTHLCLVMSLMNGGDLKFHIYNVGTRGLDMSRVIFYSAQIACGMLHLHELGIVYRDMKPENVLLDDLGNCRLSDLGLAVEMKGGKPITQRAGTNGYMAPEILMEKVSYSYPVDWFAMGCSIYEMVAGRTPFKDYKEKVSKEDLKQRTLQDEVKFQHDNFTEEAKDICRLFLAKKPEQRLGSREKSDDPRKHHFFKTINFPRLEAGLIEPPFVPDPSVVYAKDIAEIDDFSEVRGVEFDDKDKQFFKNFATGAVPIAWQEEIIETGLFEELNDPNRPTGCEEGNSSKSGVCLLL

[10] = biological target: T1, Rhodopsin kinase GRK7 (Homo sapiens); conditions: at 1 µM
[11] = biological target: Serine/threonine-protein kinase MRCK alpha (Homo sapiens) (UniProt Q5VT25); conditions: at 0.1 µM
[12] = biological target: Serine/threonine-protein kinase MRCK alpha (Homo sapiens) (UniProt Q5VT25); conditions: at 1 µM
[13] = biological target: Serine/threonine-protein kinase MRCK beta (Homo sapiens) (UniProt Q9Y5S2); conditions: at 0.1 µM
[14] = biological target: Serine/threonine-protein kinase MRCK beta (Homo sapiens) (UniProt Q9Y5S2); conditions: at 1 µM
[15] = biological target: Ribosomal protein S6 kinase alpha-5 (Homo sapiens) (UniProt O75582); conditions: at 0.1 µM
[16] = biological target: Ribosomal protein S6 kinase alpha-5 (Homo sapiens) (UniProt O75582); conditions: at 1 µM
[17] = biological target: Ribosomal protein S6 kinase alpha-4 (Homo sapiens) (UniProt O75676); conditions: at 0.1 µM
[18] = biological target: Ribosomal protein S6 kinase alpha-4 (Homo sapiens) (UniProt O75676); conditions: at 1 µM
[19] = biological target: Ribosomal protein S6 kinase beta-1 (Homo sapiens) (UniProt P23443); conditions: at 0.1 µM
[20] = biological target: Ribosomal protein S6 kinase beta-1 (Homo sapiens) (UniProt P23443); conditions: at 1 µM

Sequence of Serine/threonine-protein kinase MRCK beta (Homo sapiens) (Q9Y5S2 whole entry): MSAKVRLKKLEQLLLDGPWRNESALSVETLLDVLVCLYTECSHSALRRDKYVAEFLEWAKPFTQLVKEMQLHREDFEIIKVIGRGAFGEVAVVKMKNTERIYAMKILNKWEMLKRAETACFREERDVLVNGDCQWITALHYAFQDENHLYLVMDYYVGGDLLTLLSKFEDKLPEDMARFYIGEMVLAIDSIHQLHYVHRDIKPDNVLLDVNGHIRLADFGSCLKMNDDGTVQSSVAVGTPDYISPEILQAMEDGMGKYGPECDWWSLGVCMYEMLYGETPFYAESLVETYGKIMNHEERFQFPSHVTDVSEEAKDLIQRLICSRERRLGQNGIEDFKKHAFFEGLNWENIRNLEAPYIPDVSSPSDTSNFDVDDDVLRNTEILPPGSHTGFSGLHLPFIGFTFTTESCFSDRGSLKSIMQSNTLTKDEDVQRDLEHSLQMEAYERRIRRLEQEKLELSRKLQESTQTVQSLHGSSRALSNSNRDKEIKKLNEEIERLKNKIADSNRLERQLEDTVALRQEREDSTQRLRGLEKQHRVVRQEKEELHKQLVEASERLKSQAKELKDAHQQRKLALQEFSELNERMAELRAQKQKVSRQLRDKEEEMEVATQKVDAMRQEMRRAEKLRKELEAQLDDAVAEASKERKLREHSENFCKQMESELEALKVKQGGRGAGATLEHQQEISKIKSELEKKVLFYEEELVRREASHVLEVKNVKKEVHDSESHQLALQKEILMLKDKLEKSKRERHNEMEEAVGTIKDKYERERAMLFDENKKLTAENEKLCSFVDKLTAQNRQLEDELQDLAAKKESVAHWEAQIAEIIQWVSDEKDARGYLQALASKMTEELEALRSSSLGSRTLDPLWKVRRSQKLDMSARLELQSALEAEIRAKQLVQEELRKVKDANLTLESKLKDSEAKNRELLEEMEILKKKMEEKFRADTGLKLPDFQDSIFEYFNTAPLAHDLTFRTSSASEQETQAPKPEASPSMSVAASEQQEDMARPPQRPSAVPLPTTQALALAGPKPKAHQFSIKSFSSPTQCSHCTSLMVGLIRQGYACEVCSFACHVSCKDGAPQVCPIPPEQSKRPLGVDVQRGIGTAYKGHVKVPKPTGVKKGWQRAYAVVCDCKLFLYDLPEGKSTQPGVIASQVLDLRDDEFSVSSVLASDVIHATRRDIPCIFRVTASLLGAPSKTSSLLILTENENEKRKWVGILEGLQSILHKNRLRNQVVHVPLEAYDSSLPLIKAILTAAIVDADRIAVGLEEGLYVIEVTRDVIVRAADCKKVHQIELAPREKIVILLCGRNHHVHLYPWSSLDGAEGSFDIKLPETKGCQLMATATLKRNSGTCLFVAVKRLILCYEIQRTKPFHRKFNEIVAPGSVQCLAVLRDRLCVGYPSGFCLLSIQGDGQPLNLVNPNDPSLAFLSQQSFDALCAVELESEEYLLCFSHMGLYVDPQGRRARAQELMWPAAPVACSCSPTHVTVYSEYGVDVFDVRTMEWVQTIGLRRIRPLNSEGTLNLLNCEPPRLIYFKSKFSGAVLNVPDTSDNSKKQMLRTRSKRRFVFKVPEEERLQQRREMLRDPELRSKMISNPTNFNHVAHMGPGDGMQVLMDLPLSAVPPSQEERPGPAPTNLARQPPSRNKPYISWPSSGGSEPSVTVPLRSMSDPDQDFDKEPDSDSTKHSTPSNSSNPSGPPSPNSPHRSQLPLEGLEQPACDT
Sequence of RAC-gamma serine/threonine-protein kinase (Homo sapiens) (Q9Y243 whole entry): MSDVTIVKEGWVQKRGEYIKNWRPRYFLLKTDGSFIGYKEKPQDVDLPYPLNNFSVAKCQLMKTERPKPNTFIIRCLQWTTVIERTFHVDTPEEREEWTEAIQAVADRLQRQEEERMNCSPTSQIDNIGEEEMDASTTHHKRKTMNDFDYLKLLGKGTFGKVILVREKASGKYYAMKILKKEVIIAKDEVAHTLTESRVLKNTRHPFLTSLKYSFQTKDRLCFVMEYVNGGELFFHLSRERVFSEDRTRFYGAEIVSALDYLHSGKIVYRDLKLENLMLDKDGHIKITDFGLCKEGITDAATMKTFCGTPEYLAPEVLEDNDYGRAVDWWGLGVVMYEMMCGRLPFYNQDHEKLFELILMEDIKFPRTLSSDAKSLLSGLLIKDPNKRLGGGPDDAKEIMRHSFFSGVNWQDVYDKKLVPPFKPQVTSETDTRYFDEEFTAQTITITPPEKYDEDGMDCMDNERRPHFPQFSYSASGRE
Sequence of Serine/threonine-protein kinase MRCK alpha (Homo sapiens) (Q5VT25 whole entry): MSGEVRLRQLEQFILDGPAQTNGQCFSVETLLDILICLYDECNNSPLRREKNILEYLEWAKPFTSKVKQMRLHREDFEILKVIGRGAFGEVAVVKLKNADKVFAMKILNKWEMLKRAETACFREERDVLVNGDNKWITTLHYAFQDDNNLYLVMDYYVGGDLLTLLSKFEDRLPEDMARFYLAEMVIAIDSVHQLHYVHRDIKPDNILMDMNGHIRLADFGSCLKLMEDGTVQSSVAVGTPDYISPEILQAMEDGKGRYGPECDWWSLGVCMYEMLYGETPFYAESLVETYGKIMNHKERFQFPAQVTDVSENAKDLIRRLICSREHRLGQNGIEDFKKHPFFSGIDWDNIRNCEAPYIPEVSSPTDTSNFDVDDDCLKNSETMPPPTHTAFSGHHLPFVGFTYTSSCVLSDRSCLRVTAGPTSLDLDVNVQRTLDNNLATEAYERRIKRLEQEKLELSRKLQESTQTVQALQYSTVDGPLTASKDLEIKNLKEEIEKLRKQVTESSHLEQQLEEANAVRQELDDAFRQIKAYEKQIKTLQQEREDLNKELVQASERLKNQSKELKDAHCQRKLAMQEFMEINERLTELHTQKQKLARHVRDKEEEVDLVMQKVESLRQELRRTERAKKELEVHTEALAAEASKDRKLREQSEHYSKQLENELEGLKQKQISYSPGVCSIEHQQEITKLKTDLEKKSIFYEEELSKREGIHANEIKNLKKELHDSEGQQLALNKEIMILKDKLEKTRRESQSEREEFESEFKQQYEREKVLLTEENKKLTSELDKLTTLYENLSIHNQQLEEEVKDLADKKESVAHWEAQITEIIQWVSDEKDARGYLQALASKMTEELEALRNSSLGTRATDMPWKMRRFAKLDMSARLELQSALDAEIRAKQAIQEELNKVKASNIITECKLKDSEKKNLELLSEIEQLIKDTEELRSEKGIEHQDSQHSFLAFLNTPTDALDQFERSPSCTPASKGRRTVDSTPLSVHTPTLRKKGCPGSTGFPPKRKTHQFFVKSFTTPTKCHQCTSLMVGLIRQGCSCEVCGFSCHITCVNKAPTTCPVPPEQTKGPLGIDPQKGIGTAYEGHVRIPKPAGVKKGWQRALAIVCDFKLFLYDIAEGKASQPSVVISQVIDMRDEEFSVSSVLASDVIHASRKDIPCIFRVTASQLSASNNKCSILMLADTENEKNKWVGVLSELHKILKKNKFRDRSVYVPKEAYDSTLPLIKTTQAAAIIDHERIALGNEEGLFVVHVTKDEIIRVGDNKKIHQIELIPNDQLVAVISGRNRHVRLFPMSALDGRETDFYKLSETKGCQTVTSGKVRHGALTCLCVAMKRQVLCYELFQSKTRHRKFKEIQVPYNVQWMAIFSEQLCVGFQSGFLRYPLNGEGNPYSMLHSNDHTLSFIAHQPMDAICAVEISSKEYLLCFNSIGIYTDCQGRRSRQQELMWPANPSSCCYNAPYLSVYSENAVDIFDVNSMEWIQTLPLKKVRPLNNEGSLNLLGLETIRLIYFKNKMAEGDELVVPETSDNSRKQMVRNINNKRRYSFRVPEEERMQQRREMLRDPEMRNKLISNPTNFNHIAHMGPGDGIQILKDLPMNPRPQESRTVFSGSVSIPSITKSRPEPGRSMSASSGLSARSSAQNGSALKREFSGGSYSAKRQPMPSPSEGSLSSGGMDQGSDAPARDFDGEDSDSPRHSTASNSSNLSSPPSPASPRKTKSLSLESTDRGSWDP
Sequence of RAC-beta serine/threonine-protein kinase (Homo sapiens) (P31751 whole entry): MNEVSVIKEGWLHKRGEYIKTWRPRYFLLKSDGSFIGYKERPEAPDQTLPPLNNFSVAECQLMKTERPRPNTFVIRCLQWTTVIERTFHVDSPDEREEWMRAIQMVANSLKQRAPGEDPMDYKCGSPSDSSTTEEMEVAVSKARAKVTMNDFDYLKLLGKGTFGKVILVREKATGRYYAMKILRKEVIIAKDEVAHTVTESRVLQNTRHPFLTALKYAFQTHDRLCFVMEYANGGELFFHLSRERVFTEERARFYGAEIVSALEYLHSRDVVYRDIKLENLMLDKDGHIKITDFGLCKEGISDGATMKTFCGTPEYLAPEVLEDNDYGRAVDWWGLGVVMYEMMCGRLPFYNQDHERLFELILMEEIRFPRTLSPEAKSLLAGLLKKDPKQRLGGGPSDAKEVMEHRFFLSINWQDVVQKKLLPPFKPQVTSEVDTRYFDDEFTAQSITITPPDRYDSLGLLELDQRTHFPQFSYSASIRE
Sequence of G protein-coupled receptor kinase 6 (Homo sapiens) (P43250 whole entry, looked up): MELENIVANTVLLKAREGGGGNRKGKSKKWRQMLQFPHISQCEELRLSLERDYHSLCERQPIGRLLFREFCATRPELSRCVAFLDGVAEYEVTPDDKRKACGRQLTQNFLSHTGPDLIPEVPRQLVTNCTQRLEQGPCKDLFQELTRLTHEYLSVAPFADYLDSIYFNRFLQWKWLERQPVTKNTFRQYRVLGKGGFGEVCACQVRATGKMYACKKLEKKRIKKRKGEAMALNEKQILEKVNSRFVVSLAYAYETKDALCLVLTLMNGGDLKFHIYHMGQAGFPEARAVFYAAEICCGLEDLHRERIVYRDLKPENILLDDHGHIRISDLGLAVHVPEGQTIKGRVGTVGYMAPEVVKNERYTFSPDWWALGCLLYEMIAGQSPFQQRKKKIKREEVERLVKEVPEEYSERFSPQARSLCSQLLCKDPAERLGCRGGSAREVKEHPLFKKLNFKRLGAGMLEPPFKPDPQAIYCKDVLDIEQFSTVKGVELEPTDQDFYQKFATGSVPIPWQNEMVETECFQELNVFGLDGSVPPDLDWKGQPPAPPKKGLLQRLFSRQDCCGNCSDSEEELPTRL

Row | SMILES | inhibition [1] | inhibition [2] | inhibition [3] | inhibition [4] | inhibition [5] | inhibition [6] | inhibition [7] | inhibition [8] | inhibition [9] | inhibition [10] | inhibition [11] | inhibition [12] | inhibition [13] | inhibition [14] | inhibition [15] | inhibition [16] | inhibition [17] | inhibition [18] | inhibition [19] | inhibition [20]
1 | CCn1c(-c2nonc2N)nc2cnc(Oc3cccc(NC(=O)c4ccc(N(C)C)cc4)c3)cc21 | 0.51% | 7.63% | 0.71% | 8.4% | 1.82% | 10.2% | 0.82% | 2.85% | 2.74% | 4.11% | 7.29% | 53.4% | 17% | 62.9% | 60.2% | 80.5% | 61.2% | 79% | 71.7% | 90.4%
2 | [O-][S+]1CCN(Cc2ccc(-c3ccc4ncnc(Nc5ccc(OCc6cccc(F)c6)c(Cl)c5)c4c3)o2)CC1 | 2.98% | 0.19% | 3.72% | 3.57% | 2.4% | 2.54% | 3.23% | 4.79% | 9.08% | 2.57% | -1.31% | -1.3% | -0.28% | -0.43% | 3.5% | 3.71% | 3.38% | 4.98% | 2.86% | 3.84%
3 | Fc1cccc(COc2ccc(Nc3ncnc4sc(-c5ccco5)cc34)cc2Cl)c1 | 0.99% | 0.75% | 0.95% | 1.84% | 0.12% | 50.3% | 2.57% | 11.6% | 11.4% | 43.4% | -3.73% | -2.22% | -0.66% | -0.82% | 8.97% | 7.53% | 2.45% | 1.61% | 1.01% | 1.47%
4 | Nc1ncc(-c2cccc(S(N)(=O)=O)c2)c2scc(-c3ccc(F)c(Cl)c3)c12 | 0.6% | 1.09% | 0.29% | 2.33% | -0.27% | 5.34% | 0.4% | -0.33% | 6.15% | 6.1% | -3.16% | 7.9% | 0.86% | 0.71% | 2.3% | 0.77% | 3.08% | 2.86% | 1.63% | 0.72%
5 | COc1ccc(-c2oc3ncnc(N)c3c2-c2ccc(NC(=O)Nc3cc(C(F)(F)F)ccc3F)cc2)cc1 | 1.18% | 1.66% | 3.21% | 2.57% | 1.23% | 2.55% | 4.19% | 12.7% | 4.51% | 22% | 0.52% | 6.52% | 0.63% | 1.86% | 5.16% | 16.1% | 4.9% | 24.2% | 11.7% | 68.2%
6 | COc1ccc(-c2cc3c(N)ncnc3o2)cc1 | -0.96% | -1.46% | -0.81% | -0.64% | -1.06% | 1.62% | -0.25% | 0.98% | 3.4% | -1.5% | 1.37% | -2.67% | 1.33% | -0.07% | -2.51% | -3.04% | -0.05% | -0.35% | -0.5% | -0.54%
7 | CS(=O)(=O)CCNCc1ccc(-c2ccc3ncnc(Nc4ccc(OCc5ccccc5)c(C(F)(F)F)c4)c3c2)o1 | 1.54% | 1.3% | 1.35% | 2.2% | 0.3% | 3.04% | -0.85% | 1.09% | 10.8% | 3.42% | -6.32% | -1.92% | -0.98% | -1.25% | 8.24% | 6.53% | 1.86% | 0.65% | 1.21% | 1.16%
8 | CS(=O)(=O)CCNCc1coc(-c2ccc3ncnc(Nc4ccc(OCc5ccccc5)cc4)c3c2)c1 | 0.45% | 0.14% | -0.99% | 1.09% | -0.18% | 3.26% | 4.06% | 12.1% | 6.27% | 5.05% | 2.17% | 0.57% | 0.72% | 1.14% | 1.49% | 1.55% | 2.52% | 3.49% | 0.79% | 3.34%
9 | NC(=O)c1sc(-n2cnc3ccc(C(F)(F)F)cc32)cc1OCc1ccccc1Br | 0.43% | 0.68% | 2.44% | 2.18% | 0.75% | 1.39% | 5.91% | 9.67% | 4.43% | 14.5% | -0.03% | 1.97% | 0.62% | 3.16% | 4.33% | 4.75% | 3.18% | 5.34% | 1.25% | 2.28%
10 | Cc1cccc(Nc2ncc(-c3ccccc3)o2)c1 | 2.47% | 3.09% | 2.46% | 2.97% | 2.2% | 5.22% | 5.33% | 4.72% | 4.29% | 3.7% | 7.36% | 8.12% | 0.54% | 4.56% | 2.55% | 6.07% | 1.23% | 8.07% | 1.43% | 3.89%
11 | CCNC(=O)O[C@H]1CN[C@H](C#Cc2cc3ncnc(Nc4ccc(OCc5cccc(F)c5)c(Cl)c4)c3s2)C1 | 1.21% | 0.9% | 3.39% | 2.59% | 1.29% | 1.95% | 2.11% | 4.14% | 2.34% | 2.31% | 0.37% | -0.19% | 1.07% | 0.37% | 3.18% | 2.55% | 1.61% | 2.66% | 1.69% | 1.78%
12 | CCCN1CCC(c2ccc(Nc3nc(Nc4cc(F)ccc4C(N)=O)c4cc[nH]c4n3)c(OC)c2)CC1 | -0.31% | 0.33% | 2.13% | 1.62% | 1.85% | 2.68% | 16.3% | 58.8% | 11.6% | 45% | 2.45% | 30.4% | 1.71% | 23.3% | 2.89% | 8.65% | 2.82% | 12% | 2.27% | 7.03%
13 | NS(=O)(=O)c1ccc(N/N=C2\C(=O)Nc3ccc4ncccc4c32)cc1 | 0.85% | 0.69% | 1.6% | 2.48% | 1.36% | 2.03% | -2.97% | 15.8% | 4.91% | 19% | 1.68% | 13.5% | 0.55% | 7.07% | 5.1% | 14.5% | 20.4% | 61.2% | 2.37% | 12.1%
